# Assay outcomes as filed in PubChem.
# PI5P4Ka inh – PI5P4K alpha (human) kinase inhibition | hit rate 1.2% among 330,000 | P48426 | AID 652105 | PI5P4Kalpha enzyme, ADP-Glo luminescence, 60 min; active compounds read low | max response, %; active means max response of -50% or lower; inconclusive means between -30% and -50%; inactive means -30% or higher; further: value at the top dose of about 77 µM; on the % scale 0 is the no-effect control and ±100 the full control effect
#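 qHTS, 1536-well: enzyme/substrate mix, compound by pin tool, 5 microM ATP final; RT 60 min; ADP-Glo reagents 1 (45 min) then 2 (30 min); luminescence.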
# JMJD2E inh – JMJD2E (human) inhibition | AID 2147 | JMJD2E catalytic domain, FDH-coupled NADH fluorescence (FDH is formaldehyde dehydrogenase) | hit rate 1.6% among 230,000 | Potency, µM (top dose mostly 57.1 µM), without a hit: at the top dose activity change, negative = inhibition, actives largely listed as inhibitors; active means well fitted inhibition curve with a large enough effect, not every such curve was filed as active; inconclusive means small, poorly fitted or top-dose-only effect, or another doubt; inactive means no such curve, though single readings can be large or run the other way;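 further: potency means the concentration at half of the fitted maximal effect; 0% = wells with enzyme and -100% = buffer wells without enzyme; nearly all actives have a fitted effect of over 50% in size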
# JMJD2A Tudor inh – inhibitors of human JMJD2A Tudor domain | AlphaScreen JMJD2A-Tudor / H3K4me3 peptide binding | Potency, µM (series often up to 114 µM), without a hit: at the highest dose activity change, negative = inhibition, hits mostly inhibitors | hit rate 4.4% among 390,000; further: potency means the concentration at half of the fitted maximal effect; on the % scale 0 is the no-effect control and ±100 the full control effect; nearly all actives have a fitted effect of over 50% in size
# Target sequence (O75164 whole entry, looked up, the tested form may be a part): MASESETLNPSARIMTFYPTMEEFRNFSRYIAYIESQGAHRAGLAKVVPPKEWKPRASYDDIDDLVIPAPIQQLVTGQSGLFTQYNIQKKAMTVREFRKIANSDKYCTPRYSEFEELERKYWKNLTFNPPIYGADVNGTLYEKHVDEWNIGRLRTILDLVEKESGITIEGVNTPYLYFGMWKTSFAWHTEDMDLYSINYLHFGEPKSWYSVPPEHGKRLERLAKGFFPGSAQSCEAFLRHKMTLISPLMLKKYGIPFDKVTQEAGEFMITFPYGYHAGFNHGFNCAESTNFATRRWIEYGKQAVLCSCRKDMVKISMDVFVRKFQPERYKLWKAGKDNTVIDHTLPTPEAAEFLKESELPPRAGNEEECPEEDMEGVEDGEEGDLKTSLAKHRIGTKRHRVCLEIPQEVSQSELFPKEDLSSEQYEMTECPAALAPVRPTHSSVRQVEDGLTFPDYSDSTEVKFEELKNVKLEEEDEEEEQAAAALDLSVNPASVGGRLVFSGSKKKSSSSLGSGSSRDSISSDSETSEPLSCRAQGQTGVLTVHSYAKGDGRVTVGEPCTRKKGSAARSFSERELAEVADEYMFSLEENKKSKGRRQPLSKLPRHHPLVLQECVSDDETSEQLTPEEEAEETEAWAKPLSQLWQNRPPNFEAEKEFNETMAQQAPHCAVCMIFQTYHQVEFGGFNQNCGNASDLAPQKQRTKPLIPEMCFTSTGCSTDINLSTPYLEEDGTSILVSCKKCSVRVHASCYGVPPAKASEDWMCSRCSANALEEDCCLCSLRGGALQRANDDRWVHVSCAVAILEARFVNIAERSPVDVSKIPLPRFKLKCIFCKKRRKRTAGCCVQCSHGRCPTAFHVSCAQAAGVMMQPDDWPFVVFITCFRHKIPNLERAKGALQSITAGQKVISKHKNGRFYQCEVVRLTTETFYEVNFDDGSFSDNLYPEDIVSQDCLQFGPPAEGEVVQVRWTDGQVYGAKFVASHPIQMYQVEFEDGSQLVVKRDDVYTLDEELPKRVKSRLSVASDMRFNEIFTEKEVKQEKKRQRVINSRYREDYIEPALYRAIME
# HP1b binding inh – blocks HP1-beta chromodomain binding to methylated histone tails; hit rate 0.56% among 390,000; P83916; Potency, µM (series often up to 114 µM), for inactives: at the highest dose activity change, negative = inhibition, usual class: inhibitors; AlphaScreen HP1-beta / biotin-H3K9me3 peptide binding; further: potency means the concentration at half of the fitted maximal effect; nearly all actives have a fitted effect of over 70% in size
#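 HP1-beta protein (50 nM final) preincubated 30 min at room temperature with biotinylated H3(1-18)K9me3 peptide (50 nM) in PBS pH 7.4, 0.01% Tween-20, then compound added for 30 min. AlphaScreen streptavidin donor/nickel chelate acceptor beads (10 ug/mL final), 30 min dark, luminescence read.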
# BAZ2B block – blocks human BAZ2B. Q9UIF8. AlphaScreen BAZ2B-H3K14Ac peptide displacement. Potency, µM (series often up to 114 µM), for the others: top-dose activity change, negative = inhibition, hits mostly inhibitors. hit rate 4.4% among 360,000; further: potency means the concentration at half of the fitted maximal effect; on the % scale 0 is the no-effect control and ±100 the full control effect; nearly all actives have a fitted effect of over 60% in size
#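 Protein-peptide AlphaScreen: BAZ2B 50 nM, b-H3K14Ac 50 nM, 1x PBS pH 7.4 + 0.01% Tween-20. Preincubation 30 min RT; cpd 30 min RT (top 110 uM); beads 20 min RT, light-protected.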
# L3MBTL1 inh – L3MBTL1 (human) inhibition. AlphaScreen L3MBTL1–H3K9me1 peptide binding. hit rate 0.66% among 230,000. Q9Y468. Potency, µM (highest dose often 57.1 µM), for inactives: at the top dose activity, negative = inhibition, hits mostly inhibitors; further: potency means the concentration at half of the fitted maximal effect; on the % scale 0 is the no-effect control and ±100 the full control effect; nearly all actives have a fitted effect of over 60% in size
#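 L3MBTL1 50 nM + b-AHA-H3(1-15)K9me1 75 nM, 30 min RT; compound added, 30 min RT; streptavidin donor/Ni-chelate acceptor beads 10 ug/mL each final, 30 min RT dark; AlphaScreen read.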
# Starred values were filed as active, the others as inactive; ? = inconclusive; nt = no result shown; [ ] = remark or other dose. Sampled rows, rich in hits. Any-hit rate of the full collection: about 5.7%. Unless noted, the call rests on the fitted dose curve; in most records, active means well fitted inhibition curve with a large enough effect; inconclusive means small, poorly fitted or top-dose-only effect; inactive means no such curve, though single readings can be large or run the other way.
SMILES,PI5P4Ka inh,JMJD2E inh,JMJD2A Tudor inh,HP1b binding inh,BAZ2B block,L3MBTL1 inh
Cc1cccc(-n2cc(C(=O)O)c(=O)cc2C)c1,1.0,-2.6%,44.7µM*,-4.3%,-38.3%,22.0%
CN(C)S(=O)(=O)c1ccc(C(=O)Nc2nc(-c3cc4ccccc4o3)cs2)cc1,-1.4,?,-8.9%,39.3%,3.3%,4.9%
Cc1cc(C(=O)O)c(=O)[nH]c1C,nt,?,22.4µM*,-4.9%,?,5.2%
Cc1cccc(C2c3[nH]c4ccccc4c3CCN2Cc2cccn2-c2ncccn2)c1 (stereo unspecified),-11.3,31.6µM*,50.1µM*,?,31.6µM*,-17.5%
C=CS(=O)(=O)c1sc(Cl)c(N2CCOCC2)c1[N+](=O)[O-],-104.6*,-3.5%,79.4µM*,?,?,-16.4%
COc1ccc(-n2nc([N+](=O)[O-])c(=NCCc3ccc(Cl)cc3)n2O)cc1,nt,1.6%,-31.5%,-6.7%,-10.0%[57.1 µM],-11.3%
CC(N)=Nc1ccc([N+](=O)[O-])cc1,3.1,0.1%,13.2%,17.6%,0.1%,4.0%
O=C(CN1C(=O)c2cccnc2Sc2ccccc21)Nc1cc(F)ccc1F,nt,nt,-18.7%,-18.1%,-11.8%,nt
O=C(NCCc1csc(-c2cccc(F)c2)n1)C(=O)Nc1cc(F)ccc1F,nt,nt,-12.8%,8.3%[57 µM],-5.5%,nt
COc1cc(-c2cc(C(=O)Nc3ccccc3N3CCOCC3)c3ccccc3n2)cc(OC)c1OC,-0.3,?,-23.8%,31.4%,-16.3%,-2.0%
C=CCN(c1ccc(C(=O)Nc2ccc(NC(C)=O)cc2)cc1)S(C)(=O)=O,?,-1.9%,14.1µM*,-6.9%,6.9%,nt
O=[N+]([O-])c1ccc(/C=N\N2CCN(c3ccc(Cl)cc3)CC2)cc1,4.3,1.4%,-5.3%,39.6%,1.4%,-1.4%
CCn1c(C)nc2cc(C(=O)N/N=C/c3ccc(O)c(O)c3O)ccc21,-73.8*,-3.3%,6.31µM*,8.91µM*,11.2µM*,2.24µM*
CCOC(=O)NC(=O)CSc1nc(-c2ccc(C)c(C)c2)cn1-c1ccccc1,-5.0,?,?,?,35.5µM*,-21.1%
CCCn1c(SCC(=O)c2cc(OC)ccc2OC)nnc1C(C)C,-15.3,2.6%,79.4µM*,27.1%,14.1%,0.6%
Cc1cc(C)cc(N(CC(=O)NCCc2ccc(Cl)cc2)S(=O)(=O)c2c(C)noc2C)c1,nt,nt,-3.3%,56.5%,nt,nt
COc1cc(OC)cc(-c2nc3nc(C)c(CCC(=O)Nc4cc(C)cc(C)c4)c(C)n3n2)c1,nt,nt,5.1%,34.9%,-5.1%,nt
O=C(O)CN1C(=O)C=CC1=O,-15.4,nt,nt,nt,nt,nt
Cc1ccccc1NC(=O)Cc1nnc(SCC(=O)Nc2ccccc2)n1C,0.8,1.0%,-8.6%,53.0%,-20.3%,0.0%
CCOc1ccccc1C(=O)NCC(c1ccc(N(C)C)cc1)N1CCc2ccccc21 (stereo unspecified),nt,nt,10µM*,?,5.62µM*,nt
O=C(NCCNCc1cccs1)c1ccccc1F,2.7,?,3.55µM*,?,50.1µM*,-1.0%
COc1ccc(NC(=O)Cn2c(SCc3ccc(C)cc3)nc3cccnc32)cc1OC,nt,nt,-3.0%,22.0%,3.2%,nt
CC(C)Sc1ncc(Cl)c(C(=O)N(Cc2ccc(N(C)C)cc2)C2CCS(=O)(=O)C2)n1 (stereo unspecified),nt,nt,56.2µM*,?,44.7µM*,nt
Cc1ccn(Cc2n[nH]c(=S)n2Cc2ccccc2)n1,5.1,6.3%,8.91µM*,20.3%,0.1%,nt
CCOC(=O)C1(C)CCCN(C(=O)c2ccc(F)cc2Cl)C1 (stereo unspecified),-0.5,nt,nt,nt,nt,nt
SMILES,PI5P4Ka inh,JMJD2E inh,JMJD2A Tudor inh,HP1b binding inh,BAZ2B block,L3MBTL1 inh
COc1ccc(Br)cc1CN1CCN(c2ncccn2)CC1,3.7,nt,22.4µM*,?,nt,nt
O=C(N/N=C/c1ccc2c(c1)OCO2)c1cc(-c2ccco2)nc2ccccc12,-54.8*,nt,-24.1%,28.0%,-10.2%,?
Cc1cccc(OCCn2nnc3ccccc32)c1C,8.2,nt,15.5%,39.7%,-3.8%,20.4%
N#C/C(=C/c1cc(Cl)c(O)c(Cl)c1)C(=O)N1CCCCC1,-93.9*,nt,-14.5%,26.2%,-4.2%,9.9%
O=S(=O)(Nc1cc(Sc2cccc3cccnc23)c(O)c2ccccc12)c1ccccc1,nt,28.2µM*,nt,nt,?,?
CC(C)(C)C1CCc2[nH]nc(C(=O)O)c2C1 (stereo unspecified),-4.3,4.4%,?,-0.3%,?,-7.2%
COC(=O)c1ccc(-n2c(C)cc(C(=O)CSc3ccc(NC(C)=O)cc3)c2C)cc1,-4.2,-10.2%,?,-24.1%,?,-12.9%
O=C(O)[C@H]1Cc2ccccc2CN1S(=O)(=O)c1ccc(F)cc1,-2.8,8.5%,-6.3%,31.4%,-2.3%,3.1%
